# Data published in article PMC11062922 (Nature Chemical Biology, 2023).
# Where two headings read alike, the source gives them in different places.
# Biological target: Q6ZSR9 (human, UniProt Q6ZSR9)
# Conditions: read-out: apparent Kd, n = 1
# Sequence of Q6ZSR9 (Q6ZSR9 whole entry, looked up): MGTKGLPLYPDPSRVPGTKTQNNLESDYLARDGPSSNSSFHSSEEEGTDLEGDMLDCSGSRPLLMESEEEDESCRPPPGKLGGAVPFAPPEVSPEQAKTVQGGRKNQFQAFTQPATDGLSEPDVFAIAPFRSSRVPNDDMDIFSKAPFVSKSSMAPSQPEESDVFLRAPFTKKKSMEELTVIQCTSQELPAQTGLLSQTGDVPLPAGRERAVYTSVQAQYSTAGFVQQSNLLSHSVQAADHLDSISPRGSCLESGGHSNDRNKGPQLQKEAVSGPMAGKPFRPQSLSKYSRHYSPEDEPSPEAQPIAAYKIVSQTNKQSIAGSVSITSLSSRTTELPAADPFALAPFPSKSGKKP
substance,measurement,setting,value
Lestaurtinib,potency estimated from few doses,"compound concentrations:100 nM and 1000 nM (sheet 'Lestaurtinib' of Supplementary Table 1),run:Lestaurtinib_02496_R1,Plate:MR013",65.5 nM
same,potency estimated from few doses,"compound concentrations:100 nM and 1000 nM (sheet 'Lestaurtinib' of Supplementary Table 1),run:Lestaurtinib_02496_R2,Plate:MR013",59.5 nM
same,potency estimated from few doses,"compound concentrations:100 nM and 1000 nM (sheet 'Lestaurtinib' of Supplementary Table 1),run:Lestaurtinib_02496_R3,Plate:MR013",66.8 nM
same,potency estimated from few doses,"compound concentrations:100 nM and 1000 nM (sheet 'Lestaurtinib' of Supplementary Table 1),run:Lestaurtinib_02566_R2,Plate:MR014",55.7 nM
same,potency estimated from few doses,"compound concentrations:100 nM and 1000 nM (sheet 'Lestaurtinib' of Supplementary Table 1),run:Lestaurtinib_02566_R3,Plate:MR014",80.5 nM
same,potency estimated from few doses,"compound concentrations:100 nM and 1000 nM (sheet 'Lestaurtinib' of Supplementary Table 1),run:Lestaurtinib_02572_R1,Plate:MR015",40.6 nM
same,potency estimated from few doses,"compound concentrations:100 nM and 1000 nM (sheet 'Lestaurtinib' of Supplementary Table 1),run:Lestaurtinib_02572_R2,Plate:MR015",74.4 nM
same,potency estimated from few doses,"compound concentrations:100 nM and 1000 nM (sheet 'Lestaurtinib' of Supplementary Table 1),run:Lestaurtinib_02572_R3,Plate:MR015",48.9 nM
same,potency estimated from few doses,"compound concentrations:100 nM and 1000 nM (sheet 'Lestaurtinib' of Supplementary Table 1),run:Lestaurtinib_02577_R1,Plate:MR016",63.4 nM
same,potency estimated from few doses,"compound concentrations:100 nM and 1000 nM (sheet 'Lestaurtinib' of Supplementary Table 1),run:Lestaurtinib_02577_R2,Plate:MR016",53.4 nM
same,potency estimated from few doses,"compound concentrations:100 nM and 1000 nM (sheet 'Lestaurtinib' of Supplementary Table 1),run:Lestaurtinib_02577_R3,Plate:MR016",59.4 nM
same,potency estimated from few doses,"compound concentrations:100 nM and 1000 nM (sheet 'Lestaurtinib' of Supplementary Table 1),run:Lestaurtinib_02584_R1,Plate:MR017",92.8 nM
same,potency estimated from few doses,"compound concentrations:100 nM and 1000 nM (sheet 'Lestaurtinib' of Supplementary Table 1),run:Lestaurtinib_02584_R2,Plate:MR017",64.9 nM
same,potency estimated from few doses,"compound concentrations:100 nM and 1000 nM (sheet 'Lestaurtinib' of Supplementary Table 1),run:Lestaurtinib_02584_R3,Plate:MR017",79 nM
same,potency estimated from few doses,"compound concentrations:100 nM and 1000 nM (sheet 'Lestaurtinib' of Supplementary Table 1),run:Lestaurtinib_02601_R1,Plate:MR018",49.8 nM
same,potency estimated from few doses,"compound concentrations:100 nM and 1000 nM (sheet 'Lestaurtinib' of Supplementary Table 1),run:Lestaurtinib_02601_R3,Plate:MR018",44.4 nM
same,potency estimated from few doses,"compound concentrations:100 nM and 1000 nM (sheet 'Lestaurtinib' of Supplementary Table 1),run:Lestaurtinib_02606_R2,Plate:MR019",52 nM
same,potency estimated from few doses,"compound concentrations:100 nM and 1000 nM (sheet 'Lestaurtinib' of Supplementary Table 1),run:Lestaurtinib_02606_R3,Plate:MR019",60.4 nM
same,potency estimated from few doses,"compound concentrations:100 nM and 1000 nM (sheet 'Lestaurtinib' of Supplementary Table 1),run:Lestaurtinib_02624_R2,Plate:MR020",61.1 nM
same,potency estimated from few doses,"compound concentrations:100 nM and 1000 nM (sheet 'Lestaurtinib' of Supplementary Table 1),run:Lestaurtinib_02624_R3,Plate:MR020",55.5 nM
same,potency estimated from few doses,"compound concentrations:100 nM and 1000 nM (sheet 'Lestaurtinib' of Supplementary Table 1),run:Lestaurtinib_02724_R2,Plate:MR021",51.2 nM
same,potency estimated from few doses,"compound concentrations:100 nM and 1000 nM (sheet 'Lestaurtinib' of Supplementary Table 1),run:Lestaurtinib_02724_R3,Plate:MR021",61.2 nM
same,potency estimated from few doses,"compound concentrations:100 nM and 1000 nM (sheet 'Lestaurtinib' of Supplementary Table 1),run:Lestaurtinib_02741_R1,Plate:MR023",77.1 nM
same,potency estimated from few doses,"compound concentrations:100 nM and 1000 nM (sheet 'Lestaurtinib' of Supplementary Table 1),run:Lestaurtinib_02741_R2,Plate:MR023",85.4 nM
same,potency estimated from few doses,"compound concentrations:100 nM and 1000 nM (sheet 'Lestaurtinib' of Supplementary Table 1),run:Lestaurtinib_02741_R3,Plate:MR023",77.2 nM
same,potency estimated from few doses,"compound concentrations:100 nM and 1000 nM (sheet 'Lestaurtinib' of Supplementary Table 1),run:Lestaurtinib_02748_R1,Plate:MR024",67.4 nM
same,potency estimated from few doses,"compound concentrations:100 nM and 1000 nM (sheet 'Lestaurtinib' of Supplementary Table 1),run:Lestaurtinib_02748_R2,Plate:MR024",46.2 nM
same,potency estimated from few doses,"compound concentrations:100 nM and 1000 nM (sheet 'Lestaurtinib' of Supplementary Table 1),run:Lestaurtinib_02748_R3,Plate:MR024",66.5 nM
same,potency estimated from few doses,"compound concentrations:100 nM and 1000 nM (sheet 'Lestaurtinib' of Supplementary Table 1),run:Lestaurtinib_02752_R1,Plate:MR025",48.7 nM
same,potency estimated from few doses,"compound concentrations:100 nM and 1000 nM (sheet 'Lestaurtinib' of Supplementary Table 1),run:Lestaurtinib_02765_R2,Plate:MR026",131 nM
same,potency estimated from few doses,"compound concentrations:100 nM and 1000 nM (sheet 'Lestaurtinib' of Supplementary Table 1),run:Lestaurtinib_02765_R3,Plate:MR026",71.7 nM
same,potency estimated from few doses,"compound concentrations:100 nM and 1000 nM (sheet 'Lestaurtinib' of Supplementary Table 1),run:Lestaurtinib_02766_R1,Plate:MR027",47.5 nM
same,potency estimated from few doses,"compound concentrations:100 nM and 1000 nM (sheet 'Lestaurtinib' of Supplementary Table 1),run:Lestaurtinib_02766_R2,Plate:MR027",37.3 nM
same,potency estimated from few doses,"compound concentrations:100 nM and 1000 nM (sheet 'Lestaurtinib' of Supplementary Table 1),run:Lestaurtinib_02766_R3,Plate:MR027",47 nM
same,potency estimated from few doses,"compound concentrations:100 nM and 1000 nM (sheet 'Lestaurtinib' of Supplementary Table 1),run:Lestaurtinib_02768_R1,Plate:MR028",48.3 nM
same,potency estimated from few doses,"compound concentrations:100 nM and 1000 nM (sheet 'Lestaurtinib' of Supplementary Table 1),run:Lestaurtinib_02768_R2,Plate:MR028",49.7 nM
same,potency estimated from few doses,"compound concentrations:100 nM and 1000 nM (sheet 'Lestaurtinib' of Supplementary Table 1),run:Lestaurtinib_02768_R3,Plate:MR028",57.7 nM
same,potency estimated from few doses,"compound concentrations:100 nM and 1000 nM (sheet 'Lestaurtinib' of Supplementary Table 1),run:Lestaurtinib_02795_R1,Plate:MR022",67.2 nM
same,potency estimated from few doses,"compound concentrations:100 nM and 1000 nM (sheet 'Lestaurtinib' of Supplementary Table 1),run:Lestaurtinib_02795_R2,Plate:MR022",73.9 nM
same,potency estimated from few doses,"compound concentrations:100 nM and 1000 nM (sheet 'Lestaurtinib' of Supplementary Table 1),run:Lestaurtinib_02802_R1,Plate:MR029",52.5 nM
same,potency estimated from few doses,"compound concentrations:100 nM and 1000 nM (sheet 'Lestaurtinib' of Supplementary Table 1),run:Lestaurtinib_02802_R2,Plate:MR029",43.8 nM
same,potency estimated from few doses,"compound concentrations:100 nM and 1000 nM (sheet 'Lestaurtinib' of Supplementary Table 1),run:Lestaurtinib_02896_R3,Plate:MR030",88 nM
same,potency estimated from few doses,"compound concentrations:100 nM and 1000 nM (sheet 'Lestaurtinib' of Supplementary Table 1),run:Lestaurtinib_03172_R1,Plate:MR031",51.8 nM
